This note sets out measurements from the supplement of paper PMC6522484.

± gives the standard deviation of the averaged measurements.

For the test, the system named is DLD1. Nature of the test: TCF/Wnt firefly luciferase reporter signal relative to plate median (fraction of plate median); higher = higher Wnt reporter signal. The following applies: 5 µM; treatment time 24 h; reporter: 7TFP. Summed up:
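Per-well firefly luciferase or CellTiterGlo luminescence, normalised to the plate median, is what is reported. It was measured in colorectal cancer cells with stable lentiviral TCF/Wnt firefly luciferase reporters after a 24 h treatment with library compounds at a final 5 µM. The mean of two independent replicates is given.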
(Reporter assays use an easily measured gene product as a stand-in for the process of interest.)
For `O=c1cc(-c2ccccc2)oc2cccc(O)c12`, the “TCF/Wnt firefly luciferase reporter signal” value was 0.98 ± 0.0085.

With `C[C@]12CCC(=O)C=C1C=C[C@@H]1[C@@H]2CC[C@@]2(C)[C@H]1CC[C@@]21CCC(=O)O1`, the “TCF/Wnt firefly luciferase reporter signal” value is 1.1 ± 0.071.

In the case of `CCc1cnn2c(NCc3ccc[n+]([O-])c3)cc(N3CCCC[C@H]3CCO)nc12` [Dinaciclib], the “TCF/Wnt firefly luciferase reporter signal” value turned out to be 0.57 ± 0.12.

For `O=C(/C=C/c1ccc(O)c(O)c1)OCCc1ccccc1`, the “TCF/Wnt firefly luciferase reporter signal” value is 0.948 ± 0.059.

For `O=C(Cn1ccnc1[N+](=O)[O-])NCCO`, the “TCF/Wnt firefly luciferase reporter signal” value came out at 1.09 ± 0.17.

On to `O=C(O)c1cc(O)c(O)c(O)c1`, for which the “TCF/Wnt firefly luciferase reporter signal” value came to 1.11 ± 0.17.

In the case of `Cc1cc(O)c(C=O)c2c1C(=O)Oc1c(COC(=O)/C=C/C(=O)O)c(O)c(C(=O)O)c(C)c1O2`, the “TCF/Wnt firefly luciferase reporter signal” value came to 0.933 ± 0.12.

Take `CC(C)c1c(O)ccc2c1CCC1[C@@](C)(C=O)CCC[C@]21C` (stereo not given in full): the “TCF/Wnt firefly luciferase reporter signal” value turned out to be 1.03 ± 0.014.

As for `CC(=O)OC(C)(C)[C@@H]1Cc2cc3ccc(=O)oc3cc2O1`, the “TCF/Wnt firefly luciferase reporter signal” value stood at 0.896 ± 0.039.

On to `CCOC(=O)[C@H](CCc1ccccc1)N[C@@H](C)C(=O)N1Cc2ccccc2C[C@H]1C(=O)O`, for which the “TCF/Wnt firefly luciferase reporter signal” value was 0.958 ± 0.0085.

As to `COc1cc(/C=C/C(=O)O)cc(OC)c1OC`, the “TCF/Wnt firefly luciferase reporter signal” value stood at 0.827 ± 0.072.

On to `CC(=O)OC1CCC2(O)CC1(C)CCC1C2CC1(C)C` (stereo not given), for which the “TCF/Wnt firefly luciferase reporter signal” value was 0.9135 ± 0.0064.

For `C[C@@H]1CC[C@@]2(OC1)O[C@H]1C[C@H]3[C@@H]4CC[C@H]5C[C@@H](O)CC[C@]5(C)[C@H]4CC[C@]3(C)[C@H]1[C@@H]2C`, the “TCF/Wnt firefly luciferase reporter signal” value was determined as 1.06 ± 0.028.

On to `CC(=O)OCC(=O)[C@@]1(O)CC[C@H]2[C@@H]3CCC4=CC(=O)CC[C@]4(C)[C@@]3(F)[C@@H](O)C[C@@]21C`, for which the “TCF/Wnt firefly luciferase reporter signal” value came out at 1.06.

In the case of `COc1ccc2c3c1O[C@H]1C[C@@H](O)C=C[C@@]31CCN(C)C2`, the “TCF/Wnt firefly luciferase reporter signal” value came to 0.9965 ± 0.0021.

In the case of `CCCCC(=O)N(Cc1ccc(-c2ccccc2-c2nnn[nH]2)cc1)[C@H](C(=O)O)C(C)C`, the “TCF/Wnt firefly luciferase reporter signal” value is 0.985 ± 0.078.

For the compound `CNCC[C@H](Oc1cccc2ccccc12)c1cccs1`, the “TCF/Wnt firefly luciferase reporter signal” value stood at 0.87 ± 0.023.

As for `CC1NC(=O)CNC1=O` (stereo not given) [cyclo(alanylglycyl)], the “TCF/Wnt firefly luciferase reporter signal” value is 0.947 ± 0.012.

Take `COc1ccc(NS(=O)(=O)c2ccc(N)cc2)nn1`: the “TCF/Wnt firefly luciferase reporter signal” value is 1.12 ± 0.19.

As for `O=C(CCCCC(=O)Nc1c(I)cc(I)c(C(=O)O)c1I)Nc1c(I)cc(I)c(C(=O)O)c1I`, the “TCF/Wnt firefly luciferase reporter signal” value was 1.05 ± 0.028.

Take `COc1cc([S+](C)[O-])ccc1-c1nc2cccnc2[nH]1` (stereo not given): the “TCF/Wnt firefly luciferase reporter signal” value came out at 0.907 ± 0.22.

As for `C/C=C/C1=CC(=O)[C@@H](O)[C@@H]1O` [Terrein], the “TCF/Wnt firefly luciferase reporter signal” value was 1.25 ± 0.085.

`O=C1OC(=O)[C@H]2[C@@H]1[C@@H]1CC[C@H]2O1`: the “TCF/Wnt firefly luciferase reporter signal” value worked out at 1.06 ± 0.13.

On to `COC(=O)c1c(OC)cc2c(c1C)Oc1c(Cl)c(OC(C)=O)c(Cl)c(C)c1C(=O)O2`, for which the “TCF/Wnt firefly luciferase reporter signal” value amounted to 1.03 ± 0.042.

Regarding `Cc1cc(O)cc(C)c1Cl`, the “TCF/Wnt firefly luciferase reporter signal” value came to 0.881 ± 0.059.

Turning to `CC(=O)N1CCCC(N)C1=O` (stereo not given) [N-Acetyl-3-amino-2-piperidinon], the “TCF/Wnt firefly luciferase reporter signal” value was 0.821 ± 0.13.

`CCc1ccc(CCOc2ccc(CC3SC(=O)NC3=O)cc2)nc1` (stereo not given): the “TCF/Wnt firefly luciferase reporter signal” value was 1.015 ± 0.0071.

Turning to `O=C(C=Cc1ccc(O)cc1)c1ccccc1O`, the “TCF/Wnt firefly luciferase reporter signal” value worked out at 1.06 ± 0.035.

With `CO/N=C(\C(=O)N[C@@H]1C(=O)N2C(C(=O)O)=C(CSc3nc(=O)c(O)nn3C)CS[C@H]12)c1csc(N)n1`, the “TCF/Wnt firefly luciferase reporter signal” value turned out to be 1.1 ± 0.14.

For the compound `O=c1cc(-c2ccc(O)c(O)c2)oc2cc(O[C@@H]3O[C@H](CO)[C@@H](O)[C@H](O)[C@H]3O)cc(O)c12` [Luteolin-7-O-glucoside (102)], the “TCF/Wnt firefly luciferase reporter signal” value came to 0.861 ± 0.052.

On to `CCCCc1oc2ccccc2c1C(=O)c1cc(I)c(OCCN(CC)CC)c(I)c1`, for which the “TCF/Wnt firefly luciferase reporter signal” value came out at 1.02 ± 0.029.

Turning to `COC(=O)N/N=C/c1c[n+]([O-])c2ccccc2[n+]1[O-]`, the “TCF/Wnt firefly luciferase reporter signal” value turned out to be 0.919 ± 0.064.

As to `COc1ccc2c(c1)[C@@]1(C)CC[C@@H](O)C[C@@H]1CC2` [12-METHOXY-4,4-BISNOR-5alpha-8,11,13-PODOCARPATRIEN-3-OL], the “TCF/Wnt firefly luciferase reporter signal” value turned out to be 1.03 ± 0.11.

As for `CN1CC(=O)N2[C@H](c3ccc4c(c3)OCO4)c3[nH]c4ccccc4c3C[C@@H]2C1=O`, the “TCF/Wnt firefly luciferase reporter signal” value came out at 0.973 ± 0.081.

For the compound `N[C@@H](Cc1c[nH]c2ccccc12)C(=O)O`, the “TCF/Wnt firefly luciferase reporter signal” value was determined as 1.21 ± 0.028.

As to `CCOC(=O)[C@H](CCc1ccccc1)N[C@@H](C)C(=O)N1[C@H](C(=O)O)C[C@@H]2CCC[C@@H]21`, the “TCF/Wnt firefly luciferase reporter signal” value worked out at 1.06 ± 0.035.

`CC(C)CC(NC(=O)OCC1c2ccccc2-c2ccccc21)C(=O)O` (stereo in doubt): the “TCF/Wnt firefly luciferase reporter signal” value worked out at 0.979 ± 0.027.

Take `O=c1c(O)cc([C@H]2Oc3cc(O)cc(O)c3C[C@H]2O)cc2c([C@H]3Oc4cc(O)cc(O)c4C[C@H]3O)cc(O)c(O)c12`: the “TCF/Wnt firefly luciferase reporter signal” value amounted to 0.949 ± 0.044.

For `O=C(O)c1c2ccccc2cc2ccccc12`, the “TCF/Wnt firefly luciferase reporter signal” value came out at 0.934 ± 0.064.

For the compound `COc1ccc(-c2cc(=O)c3c(OC)c(OC)c(OC)c(OC)c3o2)cc1OC`, the “TCF/Wnt firefly luciferase reporter signal” value is 0.951 ± 0.034.
